Molecules are shown by their SMILES. Values joined by “and” are separate entries in the source; they are usually repeats but may differ in a detail not shown here. Equal entries are not always repeated. Compounds without any hit were thinned out: in the full panel of roughly 79,000, 15% have a hit. More than one record can exist for a structure, and the calls need not agree. Active and inactive are the calls of the source. No stated cut-off is given here; in the data, active means growth inhibition above about 70%; inactive means the rest.

Assay [1] can be described thus: NCI Yeast Anticancer Drug Screen. Data for the rad50 strain (AID 155).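 Further: 0% = growth of vehicle-only cultures of the same strain.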 To be noted: S. cerevisiae rad50 strain growth inhibition, stronger effect = higher value. A digest of the protocol: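 Yeast carrying a defined DNA repair defect were exposed to test compounds, and growth was compared with vehicle-treated controls to give percent inhibition.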
The nature of assay [2]: NCI Yeast Anticancer Drug Screen. Data for the mec2-1 strain (AID 157). To be noted: S. cerevisiae mec2-1 strain, stronger effect = higher value. A digest of the protocol: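 Readout is yeast growth inhibition, normalised to vehicle-treated controls, in the mec2-1 strain exposed to compound.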
Assay [3] in a line: NCI Yeast Anticancer Drug Screen. Data for the sgs1 mgt1 strain (AID 161).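 Further: 0% = growth of cultures given vehicle only.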 To be noted: S. cerevisiae sgs1 mgt1 strain, stronger effect = higher value. Summed up: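 Compounds are added to genetically altered yeast, and growth is compared with cultures given vehicle alone to give percent inhibition.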
Assay [4] can be described thus: NCI Yeast Anticancer Drug Screen. Data for the cln2 rad14 strain (AID 165).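 Further: 0% = growth equal to vehicle treated cultures.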 As to conditions: S. cerevisiae cln2 rad14 strain, stronger effect = higher value. A digest of the protocol:
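Relative to vehicle controls, growth inhibition of compound-treated cln2 rad14 yeast was recorded.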

A short description of assay [5]: NCI Yeast Anticancer Drug Screen. Data for the bub3 strain (AID 167). As to conditions: S. cerevisiae bub3 mutant strain, stronger effect = higher value. Summed up:
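Compounds were applied to a genetically altered yeast strain carrying a cell-cycle control defect. Growth inhibition was scored against vehicle-treated controls.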

Assay [6] is described as follows: NCI Yeast Anticancer Drug Screen. Data for the mlh1 rad18 strain (AID 175). As to conditions: S. cerevisiae mlh1 rad18 strain growth inhibition, stronger effect = higher value. Summed up:
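Test agents were incubated with a yeast strain of defined genotype (DNA damage repair defect). Inhibition of growth was derived by comparison with vehicle-exposed cultures.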

Where [7] appears, read: at 5.0 µM (retest, dose inferred, filed as 0.5).
Where [8] appears, read: at 50.0 µM (retest, dose inferred, filed as 5.0).

On to `NCC(=O)OCN1C(=O)C2C3C=CC(C2C1=O)C1C2C(=O)N(COC(=O)CN)C(=O)C2C31` (stereo unspecified), for which the growth inhibition in assay [1] (setting [7]) is 28% (inactive); in assay [1] (setting [8]), 63% (inactive); in assay [1] (at 50.0 µM), -5.35% (inactive) and 24% (inactive); in assay [2] (setting [7]), 20% (inactive); in assay [2] (setting [8]), 39% (inactive); in assay [2] (at 50.0 µM), 8.65% (inactive) and -62% (inactive). Also, the growth inhibition in assay [3] (setting [7]) is 25% (inactive); in assay [3] (setting [8]) it was 45% (inactive); in assay [3] (at 50.0 µM), 4.85% (inactive) and -30.4% (inactive); in assay [4] (setting [7]) it was 21% (inactive); in assay [4] (setting [8]) it was 55% (inactive); in assay [4] (at 50.0 µM), 23.5% (inactive) and -6.55% (inactive). The growth inhibition in assay [5] (setting [7]) is 24% (inactive); in assay [5] (setting [8]), 68% (inactive); in assay [5] (at 50.0 µM), -15.2% (inactive) and -46.8% (inactive); in assay [6] (setting [7]), 26% (inactive); in assay [6] (setting [8]), 71% (active); in assay [6] (at 50.0 µM) it was -18.6% (inactive) and -43.7% (inactive).

Turning to `COc1cc2c(cc1OC)C(Cc1c3ccccc3cc3ccccc13)N(C)CC2` (stereo unspecified), the growth inhibition was 4% (inactive) in assay [1] (setting [7]); 41% (inactive) in assay [1] (setting [8]); 16.2% (inactive) in assay [1] (at 50.0 µM); -18% (inactive) in assay [2] (setting [7]); 43% (inactive) in assay [2] (setting [8]); 14.8% (inactive) in assay [2] (at 50.0 µM). The growth inhibition is 1% (inactive) in assay [3] (setting [7]); 50% (inactive) in assay [3] (setting [8]); 93.1% (active) in assay [3] (at 50.0 µM); 0% (inactive) in assay [4] (setting [7]); 3% (inactive) in assay [4] (setting [8]); 62.5% (inactive) in assay [4] (at 50.0 µM). Also, the growth inhibition is 0% (inactive) in assay [5] (setting [7]); 15% (inactive) in assay [5] (setting [8]); 58.3% (inactive) in assay [5] (at 50.0 µM); 3% (inactive) in assay [6] (setting [7]); 56% (inactive) in assay [6] (setting [8]); 99.4% (active) in assay [6] (at 50.0 µM).

Consider `COC1/C=C/OC2(C)Oc3c(C)c(O)c4c(c3C2=O)C(=O)C=C(NC(=O)/C(C)=C\C=C\C(C)C2OC(C)(C)OC(C2C)C(C)C(OC(C)=O)C1C)C4=O` (stereo unspecified), for which the growth inhibition in assay [1] (setting [7]) was 2% (inactive); in assay [1] (setting [8]), 89% (active); in assay [1] (at 50.0 µM), 51.9% (inactive); in assay [2] (setting [7]), 30% (inactive); in assay [2] (setting [8]), 79% (active); in assay [2] (at 50.0 µM), 57.3% (inactive). In addition, the growth inhibition in assay [3] (setting [7]) is -3% (inactive); in assay [3] (setting [8]) it was 73% (active); in assay [3] (at 50.0 µM), 60.8% (inactive); in assay [4] (setting [7]) it was 1% (inactive); in assay [4] (setting [8]) it was 89% (active); in assay [4] (at 50.0 µM), 57% (inactive). Further, the growth inhibition in assay [5] (setting [7]) is 2% (inactive); in assay [5] (setting [8]) it was 74% (active); in assay [5] (at 50.0 µM), 45.8% (inactive); in assay [6] (setting [7]), 3% (inactive); in assay [6] (setting [8]), 92% (active); in assay [6] (at 50.0 µM), 60.8% (inactive).

For `NNC(=O)c1ccc(NC(=O)CSc2nc3ccccc3s2)cc1`, the growth inhibition in assay [1] (setting [7]) is -4% (inactive); in assay [1] (setting [8]), 35% (inactive); in assay [1] (at 50.0 µM), 92.7% (active); in assay [2] (setting [7]), 6% (inactive); in assay [2] (setting [8]), 28% (inactive); in assay [2] (at 50.0 µM) it was 79% (active). Also, the growth inhibition is 9% (inactive) in assay [3] (setting [7]); 59% (inactive) in assay [3] (setting [8]); 96.2% (active) in assay [3] (at 50.0 µM); 0% (inactive) in assay [4] (setting [7]); 48% (inactive) in assay [4] (setting [8]); 31.2% (inactive) in assay [4] (at 50.0 µM). For the same compound, the growth inhibition was 52% (inactive) in assay [5] (setting [7]); 82% (active) in assay [5] (setting [8]); 97.8% (active) in assay [5] (at 50.0 µM); 86% (active) in assay [6] (setting [7]); 82% (active) in assay [6] (setting [8]); 98.6% (active) in assay [6] (at 50.0 µM).

Regarding `Nc1ccc(N=Nc2ccccc2)c(N)n1`, the growth inhibition in assay [1] (setting [7]) was -166% (inactive); in assay [1] (setting [8]), -14% (inactive); in assay [1] (at 50.0 µM) it was 38.1% (inactive) and 16.4% (inactive); in assay [2] (setting [7]), -54% (inactive); in assay [2] (setting [8]), -20% (inactive); in assay [2] (at 50.0 µM), 30.4% (inactive) and 10.7% (inactive). The growth inhibition in assay [3] (setting [7]) is -73% (inactive); in assay [3] (setting [8]), 4% (inactive); in assay [3] (at 50.0 µM), 28.6% (inactive) and 5.05% (inactive); in assay [4] (setting [7]), -72% (inactive); in assay [4] (setting [8]), 10% (inactive); in assay [4] (at 50.0 µM) it was 9.05% (inactive) and 19.2% (inactive). The growth inhibition in assay [5] (setting [7]) was -71% (inactive); in assay [5] (setting [8]), -26% (inactive); in assay [5] (at 50.0 µM), 27.2% (inactive) and 3.75% (inactive); in assay [6] (setting [7]), -130% (inactive); in assay [6] (setting [8]), -25% (inactive); in assay [6] (at 50.0 µM), 57.1% (inactive) and 7.85% (inactive).

`CCCCCCCCCCCCCCCCCCOCC(O)CO` (stereo unspecified): the growth inhibition in assay [1] (setting [7]) was 0% (inactive); in assay [1] (setting [8]), -1% (inactive); in assay [1] (at 50.0 µM), 45.5% (inactive); in assay [2] (setting [7]), -2% (inactive); in assay [2] (setting [8]) it was -1% (inactive); in assay [2] (at 50.0 µM), 55.6% (inactive). Also, the growth inhibition in assay [3] (setting [7]) is -1% (inactive); in assay [3] (setting [8]) it was -1% (inactive); in assay [3] (at 50.0 µM) it was 62.6% (inactive); in assay [4] (setting [7]), -1% (inactive); in assay [4] (setting [8]), -7% (inactive); in assay [4] (at 50.0 µM), 34.2% (inactive). Further, the growth inhibition in assay [5] (setting [7]) was 2% (inactive); in assay [5] (setting [8]), -1% (inactive); in assay [5] (at 50.0 µM), 64.7% (inactive); in assay [6] (setting [7]) it was -3% (inactive); in assay [6] (setting [8]) it was -13% (inactive); in assay [6] (at 50.0 µM), 57% (inactive).

For `CC1=CC(=Nc2ccc(N(C)C)cc2)C=CC1=O`, the growth inhibition in assay [1] (setting [7]) was 1% (inactive); in assay [1] (setting [8]) it was 7% (inactive); in assay [1] (at 50.0 µM), -4.05% (inactive) and 78.8% (active); in assay [2] (setting [7]), -5% (inactive); in assay [2] (setting [8]) it was 2% (inactive); in assay [2] (at 50.0 µM), 10.2% (inactive) and 46.4% (inactive). The growth inhibition in assay [3] (setting [7]) was 1% (inactive); in assay [3] (setting [8]), 7% (inactive); in assay [3] (at 50.0 µM) it was 21.9% (inactive) and 84.1% (active); in assay [4] (setting [7]), -3% (inactive); in assay [4] (setting [8]) it was -6% (inactive); in assay [4] (at 50.0 µM), -4.55% (inactive) and 33.5% (inactive). The growth inhibition in assay [5] (setting [7]) is -1% (inactive); in assay [5] (setting [8]), -9% (inactive); in assay [5] (at 50.0 µM), -7% (inactive) and 21.4% (inactive); in assay [6] (setting [7]) it was -3% (inactive); in assay [6] (setting [8]) it was 9% (inactive); in assay [6] (at 50.0 µM), 16.4% (inactive) and 66.2% (inactive).

The record behind these values is PubChem BioAssay (NCI).
